Compounds with a hit are over-represented: about 2.9% of the library has one in this group of screens.
IP6K1 inhibitor: IP6K1 kinase inhibition. Q92551. IP6K1 kinase, ADP-Glo luminescence, 2 h; stronger effect = lower value. activity change, % (series mostly up to about 58 µM). 0.81% of 140,000 active; in the data active = activity change below about -25%; also: % is scaled to controls: 0 for no effect and ±100 for the full control effect
Target sequence (Q92551 whole entry, looked up): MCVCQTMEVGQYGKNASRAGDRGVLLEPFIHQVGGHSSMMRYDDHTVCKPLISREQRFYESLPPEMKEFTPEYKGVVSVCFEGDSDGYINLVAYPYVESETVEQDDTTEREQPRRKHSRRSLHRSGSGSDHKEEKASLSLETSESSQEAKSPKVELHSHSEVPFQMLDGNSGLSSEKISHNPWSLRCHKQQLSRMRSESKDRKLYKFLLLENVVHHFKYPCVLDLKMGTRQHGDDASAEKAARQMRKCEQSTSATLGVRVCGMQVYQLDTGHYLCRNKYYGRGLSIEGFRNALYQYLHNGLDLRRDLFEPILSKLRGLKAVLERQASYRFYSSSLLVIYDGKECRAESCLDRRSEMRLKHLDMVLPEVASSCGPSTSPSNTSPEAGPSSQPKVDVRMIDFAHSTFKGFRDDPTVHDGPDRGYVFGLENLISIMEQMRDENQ
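ADP-Glo luminescence measures ADP made by human IP6K1 during a 2 h RT reaction with ATP/IP6 (mix at 1.3 mM/130 uM); top library doses 57.5 and 19.1 uM final.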
SNCA expr inh: SNCA gene expression inhibition. HEK-293 SNCA-luciferase knock-in, luminescence, 24 h. Potency, µM (top dose mostly 57.2 µM), for the others: top-dose activity change, negative = inhibition, usual class: inhibitors. 0.17% of 140,000 active. AID 1671194;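 also: potency is read from the fitted curve at half-maximal effect; plate controls were DMSO cells for no effect and cell-free wells for full effect; nearly all actives have a fitted effect of over 45% in size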
SNCA viab count: cell viability loss counter-screen | HEK-293-SNCA-luc viability, GF-AFC fluorescence, 24 h | 0.12% of 150,000 active | Potency, µM (series often up to 57.1 µM), without a hit: at the top dose activity change, negative = cytotoxicity, hits mostly cytotoxic;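 also: potency is read from the fitted curve at half-maximal effect; 0% = DMSO-treated cells and -100% = medium-only wells without cells; nearly all actives have a fitted effect of over 30% in size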
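Cytotoxicity counterscreen: after 24 h compound treatment of genome-edited SNCA-luciferase HEK-293 cells, live-cell protease substrate GF-AFC read by fluorescence after 30 min; activity scaled between DMSO (0%) and medium-only (-100%), curves Hill-fitted.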
KDM5B inhibitor: inhibitors of human KDM5B histone demethylase. Q9UGL1. KDM5B demethylase, FDH-coupled NADH fluorescence (FDH is formaldehyde dehydrogenase). Potency, µM (highest dose often 57.7 µM), actives largely listed as inhibitors. 2.6% of 220,000 active; also: potency is read from the fitted curve at half-maximal effect; 0% is about no effect; nearly all actives have a fitted effect of over 70% in size
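Coupled FDH/NAD⁺ fluorescence readout. KDM5BΔAP 200 nM final; compound titration, 10 min RT preincubation; substrate mix 12.5 µM H3K4me3, 25 µM 2-OG, 50 µM Fe(II), 100 µM ascorbate, 0.25 mM NAD⁺, 0.25 U/mL FDH; ΔRFU over 30 min.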
IP6K1 conf: confirmation of human IP6K1 inhibitors | shares compounds with IP6K1 inhibitor | recombinant IP6K1 kinase, ADP-Glo luminescence, 2 h | Potency, µM (highest dose often 49 µM), without a hit: at the top dose activity change, negative = inhibition, hits mostly inhibitors | 13% of 1,200 active; also: potency is read from the fitted curve at half-maximal effect; % is scaled to controls: 0 for no effect and ±100 for the full control effect; nearly all actives have a fitted effect of over 65% in size
* marks the source's active call; other numbers are inactive results; i = inactive; ? = inconclusive; · = no result shown; ! = repeats disagree; [ ] = another dose, or the depositor's remark. Unless noted, calls follow the shape of the dose curve; as a rule, active = well fitted curve in the direction sought with a large enough effect; inconclusive = small, poorly fitted or top-dose-only effect, or another doubt; inactive = no such curve, though single readings can be large; an effect the other way counts as inactive or inconclusive.

SMILES | IP6K1 inhibitor | SNCA expr inh | SNCA viab count | KDM5B inhibitor | IP6K1 conf
Oc1ccc(NCc2ccc(OCc3ccccc3Cl)cc2)cc1 | -28* | -1% | ? | ? | ?
Cc1nnsc1C(=O)Oc1ccc(Cl)cc1 | -26* | -11% | 6% | ? | -4%
Cc1cc(C(=O)CN(C)CC(=O)Nc2ccccc2Br)c(C)n1CCc1cccs1 | · | · | · | i | ·
CC/C(C)=N/NC(=O)c1ccc(C(C)(C)C)cc1 | · | · | · | i | ·
Cc1ccc(-n2ccn3c(CCC(=O)Nc4ccc(F)c(Cl)c4)nnc3c2=O)cc1C | · | · | · | i | ·
CCN1C(C(=O)c2ccccc2)=C(OC(=O)COc2ccccc2)c2ccccc2S1(=O)=O | -29* | ? | ? | ? | ?
Cc1ccc(S(=O)(=O)N(CC(=O)N2CCc3ccccc3C2)Cc2c(F)cccc2Cl)cc1 | · | · | · | i | ·
CCCCN(CC)C(=O)Cn1c(=O)n(-c2ccc(OCC)cc2)c(=O)c2c3c(sc21)CCC3 | -33* | -3% | 4% | i | 10%
CC(C)C(=O)c1cc2c(cc1NC(=O)c1ccccc1F)OCCO2 | -28* | -10% | 13% | ? | -17%
O=C(C1CCCCC1)N1CCC2(CC1)NCc1ccccc1NC2=O | 6 | 10% | -1% | i | ·
Cn1nc(-c2nc(C3CCOC3)no2)cc1-c1ccccc1 (stereo not drawn) | -4 | -18% | 4% | i | ·
O=C(NCC(F)(F)F)C1CCN(Cc2ccccc2-c2cccnc2)CC1 | 7 | -2% | 0% | · | ·
Cc1ccc(-c2ccc3nnc(CNC(=O)Cc4ccsc4)n3n2)cc1C | 0 | -1% | -5% | ? | ·
O=[S+]1([O-])NC2(CCN(Cc3ccc(C(F)(F)F)cc3)C2)CNc2ccccc21 (stereo not drawn) | 24 | -16% | -12% | i | ·
COc1ccc(-c2cc3c(=O)n(CCNC(=O)c4ccc(C)c(F)c4)ccn3n2)cc1 | -9 | 109% | -4% | ? | ·
COc1ccc(CC(=O)NC2CCN(Cc3ccc(-c4ccsc4)cc3)C2)cc1 (stereo not drawn) | -4 | 10% | 1% | · | ·
CN(Cc1ccccc1)C(=O)c1ccc2c(c1)NC(C)(CCCCN1CCOCC1)CO2 (stereo not drawn) | -5 | ? | 9%[87.6 µM] | ? | ·
Cc1ccccc1Cn1cc(CCC(=O)NCc2cccc(Br)c2)c2ccccc21 | -29* | -18% | ? | ? | 10%
Cc1ccc(Cn2c(-c3ccccc3)nc3ccccc32)cc1 | -27* | 24% | 10% | ? | -15%
Cc1cc(C)cc(NC(=O)CCCc2nc(-c3ccco3)no2)c1 | -27* | 5% | 0% | i | -14%
CC(C)CCN1CC2(CCCN(S(=O)(=O)N3CCOCC3)C2)CCC1=O (stereo not drawn) | -33* | 17% | -6% | i | -11%
COc1ccc(NC(=O)C2CCCN(S(=O)(=O)c3ccc4[nH]c(=O)ccc4c3)C2)cc1OC (stereo not drawn) | 27 | 19% | 6% | ? | ·
NC(=O)c1cccnc1OC1CCN(CCc2ccccc2)CC1 | 22 | 0% | 0% | i | ·
O=C(CSc1oc(-c2ccco2)nc1S(=O)(=O)c1ccc(Cl)cc1)c1ccc(Cl)cc1 | -27* | ? | -9% | ? | -13%
Brc1c(Br)c(Br)c2n[nH]nc2c1Br | · | 2% | 12% | · | 0.73µM*
SMILES | IP6K1 inhibitor | SNCA expr inh | SNCA viab count | KDM5B inhibitor | IP6K1 conf
O=c1cc(-c2ccccc2)sc2c1ccc1ccccc12 | · | · | · | i | ·
CC(C)NC(=O)N[C@H]1CCN2C(=O)c3cc(-c4cccc(C(F)(F)F)c4)ccc3NC(=O)[C@H]12 | 16 | -18% | 2% | ? | ·
CC(C)(C)c1ccc(CSC2=Nc3ccccc3C3=NC(CC(=O)NCc4cccs4)C(=O)N23)cc1 (stereo not drawn) | -26* | -10% | -9% | ? | 42%
NC(=O)c1ccc(Nc2cnc3ccc(-c4ccccc4)nn23)cc1 | -29* | 61%[87.6 µM] | 9%[87.6 µM] | i | -22%
Cn1nc(-c2ccccc2F)c2cc(C(=O)NCc3ccc(Cl)cc3)sc21 | -39* | ? | ? | ? | ?
CCCc1csc(N)c1C(=O)OCC | · | · | · | i | ·
CC(C)C(=O)N1CCN(CCCn2nc3n(c2=O)CCCC3)CC1 | -1 | · | · | · | ·
CCOc1cc(C2C(C(=O)OC)=C(C)NC3=C2C(=O)c2ccccc23)ccc1OCc1ccccc1 (stereo not drawn) | · | · | · | i | ·
CNC(=O)c1ccccc1Nc1cc(Nc2ccc(N3CCOCC3)cc2OC)ncc1C(F)(F)F | -53* | · | -26% | · | ?

High-throughput results deposited in PubChem by National Center for Advancing Translational Sciences (NCATS).
